HTR2A ag = agonists of mouse serotonin 5-HT2A receptor (HTR2A); P35363; CHO-K1 mHTR2A beta-arrestin complementation, luminescence; percent of 30 µM serotonin response; activation, % at 7.6 µM; 360,000 tested, 0.66% active;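 active = activation above a run cutoff, the mean activation of all tested compounds plus 3 SD, cut at about 14% in these data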;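 note: 0% = plate median of compound wells and 100% = 30 µM serotonin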
Target sequence (P35363 whole entry, looked up): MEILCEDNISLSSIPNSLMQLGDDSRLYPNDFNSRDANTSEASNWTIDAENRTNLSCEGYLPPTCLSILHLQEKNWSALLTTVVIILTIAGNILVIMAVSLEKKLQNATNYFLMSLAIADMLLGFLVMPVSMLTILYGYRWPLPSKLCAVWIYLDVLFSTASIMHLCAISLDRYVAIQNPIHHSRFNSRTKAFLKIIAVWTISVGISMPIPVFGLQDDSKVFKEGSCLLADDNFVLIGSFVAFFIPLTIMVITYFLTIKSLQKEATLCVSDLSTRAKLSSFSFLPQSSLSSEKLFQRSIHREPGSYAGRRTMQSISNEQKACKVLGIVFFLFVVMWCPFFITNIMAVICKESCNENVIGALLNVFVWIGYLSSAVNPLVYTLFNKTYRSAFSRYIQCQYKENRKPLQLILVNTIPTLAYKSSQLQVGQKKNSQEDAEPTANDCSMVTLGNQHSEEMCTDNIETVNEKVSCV
NOD2-RIPK2 inh = blocks binding of human NOD2 to RIPK2 | O43353 | CHO BLA complementation NOD2-RIPK2, CCF4 ratio | inhibition, % at 4.98 µM | 360,000 tested, 0.38% active | AID 624267; in the data active = inhibition above about 21%;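 note: 0% = vehicle only and 100% = reference blocker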
TLR9-MyD88 block = TLR9-MyD88 interaction inhibition | Q9NR96+Q99836 | CHO BLA complementation TLR9-MyD88, CCF4 FRET ratio | inhibition, % at 4.98 µM | 340,000 tested, 0.21% active;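 active = inhibition above the mean over all tested compounds plus 3 SD, cut at about 21% in these data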;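 note: 0% = DMSO only wells and 100% = clavulanate BLA inhibitor control wells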
ANO1 activ = activates or potentiates the mouse TMEM16A chloride channel | 340,000 tested, 0.3% active | AID 623877 | B-score at 10 µM | HEK293 TMEM16A/YFP-H148Q/I152L, iodide quench fluorescence; hits give low values;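 active = fluorescence-ratio B-score plate-corrected deviation score at least 3 library SD below zero, with starting fluorescence score within 5 deviations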;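 note: channel opened by trigger with iodide after compound preincubation; score built on the fluorescence ratio of max minus min over baseline; more negative score means more quench and so TMEM16A activation or potentiation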
TLR4-MyD88 BLA = blocks binding of human TLR4 to MyD88; O00206+Q99836; HeLa CL3-4 TLR4/MyD88 BLA complementation, FRET ratio; inhibition, % at 8.4 µM; 200,000 tested, 0.18% active; AID 861; in the data active = inhibition above about 25%;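 note: 0% = vehicle and 100% = reference inhibitor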
ANO1 block = mouse TMEM16A channel inhibition, primary screen | Q8BHY3 | HEK293 TMEM16A/YFP iodide influx fluorescence, ionomycin | normalized B-score (activity score, 25-100; higher = stronger inhibition) at 10 µM | 310,000 tested, 1.2% active | AID 588511;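 active = ratio plate-corrected score three or more library SD toward inhibition, starting fluorescence score within five deviations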;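 note: score derived from kinetic fluorescence span divided by baseline fluorescence per well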
* hit, by the source's call. In the library only some 2.4% were active in any assay of this set; here they are far more common.

How did O=C(CNC(c1ccccc1)c1ccccc1)Nc1cc([N+](=O)[O-])ccc1Cl do in these assays?
HTR2A ag: -2; NOD2-RIPK2 inh: -3; TLR9-MyD88 block: 6; ANO1 activ: inactive; TLR4-MyD88 BLA: -18; ANO1 block: inactive

What do the screens show for `CSCCC(C(=O)Nc1c(C)cccc1C)N1CCN(C/C=C/c2ccccc2)CC1` (configuration not stated)?
HTR2A ag: -6; NOD2-RIPK2 inh: 3

What do the screens show for `CCCCCc1ccc(OCCCC[n+]2cccc(C)c2)c(CCCCC)c1`?
HTR2A ag: -5; NOD2-RIPK2 inh: -6; TLR9-MyD88 block: 6; ANO1 activ: inactive; TLR4-MyD88 BLA: -9; ANO1 block: 100*

What do the screens show for `CC(C)CC(=O)/C(=C\c1ccc(Cl)cc1Cl)n1cncn1`?
HTR2A ag: 1; NOD2-RIPK2 inh: -4; TLR9-MyD88 block: -3; ANO1 activ: -7.1*; TLR4-MyD88 BLA: 13

What do the screens show for `CCc1ccc(-c2cc(C)no2)cc1S(=O)(=O)NCCc1ccc(OC)c(OC)c1`?
HTR2A ag: -7; NOD2-RIPK2 inh: 0; TLR9-MyD88 block: 0; ANO1 activ: inactive; ANO1 block: 100*

Results for Cc1nc2c(C(=O)NCCC(C)C)c[nH]n2c(=O)c1Cc1ccccc1F ?
HTR2A ag: 13; NOD2-RIPK2 inh: -2; TLR9-MyD88 block: -15; ANO1 activ: inactive; TLR4-MyD88 BLA: 1; ANO1 block: 100*

How did COc1ccc(-c2nnc3ccc(SC(C(C)=O)C(C)=O)nn23)cc1OC do in these assays?
HTR2A ag: -2; NOD2-RIPK2 inh: 10; TLR9-MyD88 block: 3; ANO1 activ: inactive; TLR4-MyD88 BLA: 4; ANO1 block: inactive

How did COc1ccccc1NS(=O)(=O)c1ccc(C(=O)NCCCN2CCCC2=O)cc1 do in these assays?
HTR2A ag: 2; NOD2-RIPK2 inh: -17; TLR9-MyD88 block: -8; ANO1 activ: inactive

Results for O=C(CN1C(=O)CSc2ncccc21)NCCN1CCOCC1 ?
HTR2A ag: -6; NOD2-RIPK2 inh: -3; TLR9-MyD88 block: 4; ANO1 activ: inactive; TLR4-MyD88 BLA: -1; ANO1 block: inactive

Results for CC(C)(C)NC(=O)NC(=O)CSc1nnc(COc2ccccc2Cl)o1 ?
HTR2A ag: -1; NOD2-RIPK2 inh: 5; TLR9-MyD88 block: -3; ANO1 activ: inactive; TLR4-MyD88 BLA: -13; ANO1 block: 100*

How did O=C(O)Cc1coc2ccc3ccccc3c12 do in these assays?
HTR2A ag: 0; NOD2-RIPK2 inh: -11; TLR9-MyD88 block: 1; ANO1 activ: inactive; TLR4-MyD88 BLA: -10; ANO1 block: inactive

How did CCC(C(=O)OCC(=O)Nc1cc(Cl)ccc1Cl)c1ccccc1 (configuration not stated) do in these assays?
HTR2A ag: 0; NOD2-RIPK2 inh: 3; TLR9-MyD88 block: 11; ANO1 activ: inactive; TLR4-MyD88 BLA: -16; ANO1 block: 25*

Results for COc1cc(C2CC(=O)c3c([nH]c(C(=O)OCCOC(C)C)c3C)C2)cc(OC)c1OC (configuration not stated) ?
HTR2A ag: 9; NOD2-RIPK2 inh: -12; TLR9-MyD88 block: 1; ANO1 activ: inactive; TLR4-MyD88 BLA: -5; ANO1 block: 100*

Results for COCC(=O)Nc1ccc(S(=O)(=O)NCC2CCCO2)cc1 (configuration not stated) ?
HTR2A ag: -3; NOD2-RIPK2 inh: 6; TLR9-MyD88 block: 8; ANO1 activ: inactive; ANO1 block: inactive

How did CC(C)Cn1c(SCC(=O)NC(=O)NC2CCCC2)nc2ccccc21 do in these assays?
HTR2A ag: 3; NOD2-RIPK2 inh: -4; TLR9-MyD88 block: -7; ANO1 activ: inactive; TLR4-MyD88 BLA: -7; ANO1 block: 25*

What do the screens show for `COc1ccc(CCNC(=O)C2CC(=O)N(c3ccc(C)cc3)C2)cc1` (configuration not stated)?
HTR2A ag: 2; NOD2-RIPK2 inh: 19; TLR9-MyD88 block: -6; ANO1 activ: inactive; ANO1 block: inactive

What do the screens show for `O=Cc1cn(-c2ccccc2)nc1-c1ccccc1`?
HTR2A ag: -2; NOD2-RIPK2 inh: 2; TLR9-MyD88 block: 0; ANO1 activ: inactive; ANO1 block: inactive

How did CCN(CC)N=Nc1ccc(S(N)(=O)=O)cc1 do in these assays?
HTR2A ag: -4; NOD2-RIPK2 inh: 2; TLR9-MyD88 block: 3; ANO1 activ: -6.1*; TLR4-MyD88 BLA: -9; ANO1 block: inactive

Screening data: PubChem BioAssay, several laboratories
